This is an account of results in PubChem BioAssay.

Activity calls are given as the source filed them.

Experiment [1] can be described thus: compound effects on lung adenocarcinoma cell viability – A549, calcein-AM fluorescence, 48 h, basal, profiling panel (AID 1162). Conditions: higher = more signal.
Experiment [2] in a line: compound effects on differentiated 3T3-L1 adipocyte viability – cell-based, 3T3-L1 adipocytes, calcein-AM fluorescence, 48 h, basal, profiling panel (AID 1163). The note with it: 3T3-L1 adipocytes viability, higher = more signal.
The nature of experiment [3]: compound effects on hepatocellular carcinoma cell viability – HepG2, calcein-AM fluorescence, 48 h, basal, profiling panel (AID 1164). Conditions: higher = more signal.
Experiment [4] in a line: compound effects on multiple myeloma cell viability – MM1S, calcein-AM fluorescence, 48 h, basal, profiling panel (AID 1165).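 Note: viability of MM1S multiple myeloma cells under basal unstimulated conditions.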 The note with it: higher = more signal.
The nature of experiment [5]: calcein-AM signal in unstimulated myeloma cells – cell-based, calcein-AM fluorescence, 48 h, PK04 Diversity Set, profiling panel (AID 1166).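 Note: cells grown under basal conditions without added stimulus.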 The note with it: RPMI8226 myeloma viability, higher = more signal.
Experiment [6] in a line: JC-1 mitochondrial signal, unstimulated HepG2 cells – cell-based, JC-1 fluorescence, 24 h, 100 nL compound, profiling panel (AID 1167). The note with it: HepG2 mitochondrial potential, higher = more signal.
The nature of experiment [7]: JC-1 mitochondrial signal, unstimulated adipocytes – cell-based, JC-1 fluorescence, 3T3-L1 adipocytes, 24 h, 100 nL compound, profiling panel (AID 1168). Conditions: JC-1 mitochondrial fluorescence, higher = more signal, called active from +8 up or from −8 down.
Experiment [8] in a line: JC-1 mitochondrial signal, unstimulated myeloma cells – cell-based, JC-1 fluorescence, RPMI8226, 24 h, 100 nL compound, profiling panel (AID 1169). Conditions: JC-1 mitochondrial potential fluorescence, higher = more signal.
The nature of experiment [9]: JC-1 mitochondrial signal, unstimulated MM1S myeloma – cell-based, JC-1 fluorescence, 24 h, 100 nL compound, profiling panel (AID 1170). Conditions: MM1S mitochondrial potential, higher = more signal.
Experiment [10] in a line: resazurin metabolic signal in A549 cells – cell-based, resazurin fluorescence, 24 h, PK04 Diversity Set, profiling panel (AID 1171). The note with it: A549 viability, higher = more signal, called active from +8 up or from −8 down. (The colour change of resazurin is a common sign of viable cells or microbes.)
Note: test concentration not given here.

On to `CC(C)N1C(=O)[C@@]2(Cc3ccccc31)c1ccccc1C(=O)N(Cc1ccccc1C(F)(F)F)[C@H]2c1ccc(CO)cc1`, for which the z-score in experiment [1] is -0.262; in experiment [2], 0.523; in [3] it was 0.133; in experiment [4], -0.895; in [5], -1.27; in experiment [6], -0.77. The z-score is 0.109 (inactive) in experiment [7], 0.0301 in [8], 1.03 in experiment [9] and 0.752 (inactive) in experiment [10].

In the case of `[N-]=[N+]=NCc1ccccc1[C@H]1OC(c2ccc(OCCCO)cc2)=N[C@@]1(Cc1ccccc1N=[N+]=[N-])C(N)=O`, the z-score in [1] was -0.0372; in experiment [2], -0.117; in experiment [3] it was -0.18; in experiment [4] it was -1.84; in [5], -1.76; in experiment [6], -0.255. Besides, the z-score in experiment [7] is 0.199 (inactive); in experiment [8], -1.06; in [9] it was -0.928; in [10], 0.85 (inactive).

In the case of `CC[C@H]1C2=C3C(CC[C@H]4C(OCc5ccc(F)cc5C(F)(F)F)OC[C@](C)([C@@H]34)N(C(=O)OC(C)(C)C)C2)C(COC(C)=O)C1COC(C)=O` (stereo not given in full), the z-score was -0.128 in experiment [1]; -0.154 in experiment [2]; 0.228 in experiment [3]; -0.814 in experiment [4]; -2.5 in [5]; 3.43 in [6]. Also, the z-score in [7] is -1.43 (inactive); in experiment [8], -0.555; in [9] it was -1.29; in experiment [10], 0.226 (inactive).

As to `COCCOC(=O)N1C(=O)[C@@]2(c3cc(C#CCNC(N)=O)ccc31)[C@H](c1ccccc1OCCO)N1[C@H](c3ccccc3)[C@H](c3ccccc3)OC(=O)[C@H]1[C@@H]2C(=O)N1CCCCCCC1`, the z-score is -0.396 in experiment [1]; -0.0319 in experiment [2]; 0.371 in experiment [3]; -1.22 in experiment [4]; 0.56 in experiment [5]; -1.51 in [6]. In addition, the z-score in experiment [7] is -1.3 (inactive); in experiment [8], -0.441; in experiment [9], -0.911; in experiment [10] it was 0.519 (inactive).

Regarding `COC(=O)[C@@]1(Cc2ccccc2)[C@H]2c3cc(C(=O)N(C)C)n(CCF)c3C[C@H]2CN1C(=O)c1ccccc1`, the z-score in experiment [1] is -1.23; in experiment [2], -0.386; in [3], -0.561; in [4], 0.258; in experiment [5], -0.57; in experiment [6], 0.376. Besides, the z-score is -0.874 (inactive) in experiment [7], 0.328 in experiment [8], -0.294 in [9] and -0.818 (inactive) in [10].

As for `COc1ccc([Si](C)(C)[C@H]2[C@H](CC(=O)N3CCC[C@H]3CO)O[C@@]3(C(=O)N(C)c4ccccc43)[C@@H]2C)cc1`, the z-score is 0.183 in experiment [1]; -0.522 in [2]; 0.233 in experiment [3]; 0.0008 in experiment [4]; 0.143 in experiment [5]; -1.03 in experiment [6]. For the same compound, the z-score was -0.223 (inactive) in experiment [7], 0.812 in experiment [8], -0.265 in experiment [9] and -0.394 (inactive) in experiment [10].

On to `C=CCC(OC(C)=O)[C@@H]1[C@@H](N(Cc2ccc(-c3ccccc3)cc2)C(=O)Cc2ccc(OC)cc2)c2cc(OCCCO)ccc2N1C(=O)Cc1ccc(OC)cc1` (stereo not given in full), for which the z-score was 0.0816 in experiment [1]; 0.9 in experiment [2]; -0.103 in experiment [3]; 0.11 in [4]; -0.203 in experiment [5]; 2.58 in experiment [6]. The z-score in [7] was -0.454 (inactive); in [8], -0.0751; in [9], 0.504; in experiment [10] it was 0.117 (inactive).

Turning to `CC(C)(C)OC(=O)CC[C@@]1(C(=O)N2CCOCC2)N=C(c2ccc(OCCCO)cc2)O[C@@H]1c1ccccc1CN=[N+]=[N-]`, the z-score in experiment [1] was -0.688; in [2], 1.35; in [3], -0.261; in experiment [4], -0.169; in experiment [5], -1.58; in [6] it was 0.259. In addition, the z-score is -0.506 (inactive) in [7], -0.546 in experiment [8], -0.567 in [9] and 0.792 (inactive) in [10].

Regarding `CC[C@@H](O[Si](C#C[Si](C(C)C)(C(C)C)C(C)C)(C(C)C)C(C)C)c1cn([C@H](C)c2ccccc2)nn1`, the z-score in [1] was -0.7; in experiment [2] it was -0.685; in experiment [3] it was -0.499; in experiment [4] it was 0.375; in experiment [5], 0.253; in experiment [6], -0.0266. For the same compound, the z-score in [7] was -1.02 (inactive); in experiment [8], 0.0594; in experiment [9], -0.876; in experiment [10], 0.566 (inactive).

`Cc1ccc(S[C@]2(C(=O)NCc3ccccc3)CC(=O)N(Cc3ccccc3Cl)[C@@H]2c2ccc(CO)cc2)cc1`: the z-score in [1] is -0.643; in experiment [2] it was 0.9; in experiment [3], 0.191; in experiment [4], 0.0218; in [5], -1.25; in experiment [6], 0.0273. For the same compound, the z-score is -0.537 (inactive) in [7], -0.517 in experiment [8], 0.666 in experiment [9] and 0.0338 (inactive) in experiment [10].

`C=C(COC)/C(=C/C[C@@H](OC(=O)c1ccncc1)c1ccccc1OCCO)c1cnc2ccccc2c1`: the z-score is 0.746 in experiment [1]; 0.317 in [2]; -0.316 in experiment [3]; -3.18 in experiment [4]; -0.986 in experiment [5]; 2.78 in [6]. The z-score in [7] was -1.16 (inactive); in experiment [8] it was -0.527; in experiment [9] it was 1.61; in experiment [10] it was 0.268 (inactive).

For `N#Cc1ccc(NN2C(C(O)c3ccc(B(O)O)cc3)C=CC3CN(c4ccccc4)C(=O)C32)cc1` (stereo not given), the z-score in experiment [1] was 0.222; in [2], -0.463; in [3], -0.35; in experiment [4] it was -0.104; in experiment [5], -1.29; in experiment [6], -2.14. For the same compound, the z-score was -0.643 (inactive) in [7], -0.0762 in [8], -0.696 in experiment [9] and 0.238 (inactive) in experiment [10].

In the case of `O=C1C2C=CC(C(O)c3ccccn3)N(Nc3ccc([N+](=O)[O-])cc3)C2C(=O)N1c1ccccc1` (stereo not given), the z-score was -0.264 in experiment [1]; -0.723 in experiment [2]; 0.19 in experiment [3]; -0.416 in experiment [4]; -0.737 in experiment [5]; -1.47 in experiment [6]. In addition, the z-score is -1.83 (inactive) in experiment [7], -0.187 in [8], -1.13 in [9] and -0.0475 (inactive) in experiment [10].

In the case of `O=C1OCCC/C=C\[C@H]2OC34C=CCN(Cc5ccccc5)C(=O)[C@H]3N(CCO)C(=O)[C@@H]4C12` (stereo not given in full), the z-score in experiment [1] was 0.457; in experiment [2] it was -0.728; in experiment [3] it was 1.21; in [4] it was 1.64; in experiment [5], 0.998; in experiment [6], 1.03. The z-score in [7] is 0.857 (inactive); in experiment [8] it was -0.0351; in experiment [9], -0.27; in experiment [10], 0.263 (inactive).
